Screening results deposited in PubChem BioAssay by National Center for Advancing Translational Sciences (NCATS).
This is a sample that favours compounds with a hit; in the whole collection about 2.4% have one here.
GLP-1R inv ag: acts as inverse agonist at human GLP-1 receptor | HEK293 GLP-1R CRE-luciferase, luminescence, 24 h; GLP-1R form is constitutively active | Potency, µM (titrated, usually from 38.3 µM), without a hit: top-dose activity change, negative = inhibition, usual class: inhibitors | P43220 | hit rate 1.6% among 410,000; note: potency is the fitted concentration of half-maximal effect; % is set by controls: 0 for no effect and ±100 for the full control effect; nearly all actives have a fitted effect of over 55% in size
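qHTS in 1536-well format: reporter HEK293 cells expressing constitutive GLP-1R activity in DMEM + 10% Nu serum, 24 hr with compounds at 37 deg C, luminescence read after 12 min with detection reagent.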
TRHR PAM: allosteric enhancers of human TRH receptor. P34981. TRHR cells, fluo-8 calcium fluorescence, EC20 TRH enhancement. enhancement, % at 2 µM. hit rate 0.66% among 360,000; in the data active = enhancement above about 30%; note: 0% is about no effect
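TRHR-expressing cells loaded with fluo-8 calcium dye were read kinetically (ex 480/em 530) during compound addition, then stimulated with an EC20 of TRH (10 nM final). Enhancement of the Gq-mediated intracellular calcium response was scored.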
TRHR agonist: agonists of human TRH receptor | TRHR cells, calcium flux fluo-8, FDSS agonist mode | activation, % at 2 µM | hit rate 0.18% among 360,000; in the data active = activation above about 30%; note: 0% is about no effect
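Agonist-mode FDSS calcium read (Ex 480/Em 530, 1 s cycles) in 1536-well TRHR cells with fluo-8 dye, after 10-cycle baseline and 23 nL compound addition; TRH at EC20 (10 nM final) added afterwards for the enhancer phase.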
PTHR1 ag: activates the human parathyroid hormone receptor PTHR1; Q03431; HEK293 GP2 PTHR1 cells, GloSensor cAMP luminescence, 1 h; Potency, µM (highest dose often 115 µM), for inactives: at the highest dose activation, most hits filed as activators; hit rate 0.075% among 410,000; note: potency is the fitted concentration of half-maximal effect; nearly all actives have a fitted effect of over 55% in size
Target sequence (Q03431 whole entry, looked up): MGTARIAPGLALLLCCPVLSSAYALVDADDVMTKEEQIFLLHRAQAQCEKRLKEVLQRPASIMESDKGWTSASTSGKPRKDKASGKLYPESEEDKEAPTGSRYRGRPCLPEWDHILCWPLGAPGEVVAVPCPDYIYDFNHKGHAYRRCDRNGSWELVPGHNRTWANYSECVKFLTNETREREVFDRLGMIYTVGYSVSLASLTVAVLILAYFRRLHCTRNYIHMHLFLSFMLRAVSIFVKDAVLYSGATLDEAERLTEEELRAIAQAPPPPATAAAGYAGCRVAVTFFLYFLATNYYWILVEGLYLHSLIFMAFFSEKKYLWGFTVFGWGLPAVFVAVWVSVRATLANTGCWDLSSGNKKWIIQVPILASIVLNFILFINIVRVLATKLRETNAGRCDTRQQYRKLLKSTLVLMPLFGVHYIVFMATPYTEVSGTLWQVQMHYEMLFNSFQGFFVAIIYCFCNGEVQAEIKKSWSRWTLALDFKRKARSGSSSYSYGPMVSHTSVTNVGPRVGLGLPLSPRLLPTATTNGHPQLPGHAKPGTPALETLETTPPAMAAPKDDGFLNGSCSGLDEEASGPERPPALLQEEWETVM
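HEK-293-derived GP2 cells expressing PTHR1 and a GloSensor cAMP reporter, 3,000/well, plated overnight, given luciferin plus IBMX (each 0.5 mM as added) for 1 h at 37 °C, then compound for 1 h at 37 °C. Luminescence was read after 15 min at room temperature.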
GLP-1R agonist: activates the human GLP-1 receptor; hit rate 0.007% among 380,000; Potency, µM (highest dose often 45.6 µM), for the others: at the top dose activation, actives largely listed as activators; P43220; HEK293 GLP-1R CRE-luciferase, luminescence, 4-6 h; cells express a hypersensitive GLP-1R form; note: potency is the fitted concentration of half-maximal effect; % of control where 0% means no effect
HEK293 tox: cytotoxic in the GLP-1 receptor inverse agonist counter-screen. AID 624418. hit rate 0.13% among 410,000. HEK293 cAMP-luciferase reporter cells, luminescence, 24 h. Potency, µM (series often up to 38.3 µM), for inactives: at the top dose activity change, negative = inhibition, actives largely listed as inhibitors;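 note: loss of luciferase light is scored as toxicity; potency is the fitted concentration of half-maximal effect; % is set by controls: 0 for no effect and ±100 for the full control effect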
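1536-well qHTS counterscreen of the MLSMR; 200 cells/uL, 12 h pre-incubation, 23 nL cpd, 24 h at 37 deg C 5% CO2, luciferase detection reagent, 12 min RT, luminescence. Inhibition = undesired.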
* hit, by the source's call; i = inactive; u = inconclusive; x = no result given; [ ] = dose if it differs, or a comment. Unless noted, calls come from the whole dose curve; as a rule, active = well fitted curve in the direction sought with a large enough effect; inconclusive = small, poorly fitted or top-dose-only effect, or another doubt; inactive = no such curve, though single readings can be large; an effect the other way counts as inactive or inconclusive.

SMILES | GLP-1R inv ag | TRHR PAM | TRHR agonist | PTHR1 ag | GLP-1R agonist | HEK293 tox
C/C(=N\NC(=O)c1ccccc1)c1ccccc1F | 22% | -5 | 0 | i | 4% | 13%
CCOC(=O)C(CCCOc1ccc(C(C)CC)cc1)C(=O)OCC (stereo not given) | 10µM* | 0 | 0 | i | -11% | -15%
CC1CCCCC1NCC#CCOc1ccc(Cl)cc1 (stereo not given) | 11µM* | 2 | 1 | i | -3% | 2%
CCOC(=O)C1(Cc2cccc(OC)c2)CCN(Cc2cccc3c2OCO3)CC1 | 10µM* | -9 | 1 | -15% | 4% | -3%
O=C(CSc1ccc(Cl)cc1)N1N=CCC1c1ccccc1 (stereo not given) | u | -2 | -1 | -36% | 7% | 4%
CC(C)(C)C(=O)NC(Nc1cccc2cccnc12)C(Cl)(Cl)Cl (stereo not given) | 5µM* | 0 | 0 | i | -9% | 48%
CC12CCC(=O)N1C(C(=O)Nc1ccc(F)c(Cl)c1)CS2 (stereo not given) | -4% | 35* | 0 | -76% | -12% | 11%
Cc1ccccc1C(=O)Nc1ccnn1C1CCN(Cc2cccnc2)CC1 | 16% | 0 | 0 | i | -4% | 2%
Cc1ccc(C2c3[nH]c4ccccc4c3CCN2C(=O)CCC2CCCC2)cc1 (stereo not given) | 10µM* | 4 | 0 | -5% | x | 3%
COc1ccc(/C=N/Nc2nc(Nc3ccccc3)nc(N3CCCC3)n2)cc1[N+](=O)[O-] | 8% | -10 | 0 | -20% | 14% | u
N#CC(C#N)=C1C=C2C=C(N3CCCCC3)CCC2CC1 (stereo not given) | 14% | -21 | 249* | -10% | 4% | 0%
CN(Cc1nc(-c2ccc(Cl)cc2)no1)C(=O)CCN1C(=O)[C@H]2CC=CC[C@H]2C1=O | 2µM* | -10 | 0 | -30% | 4% | 1%
Cc1ccccc1Nc1scc(-c2ccc(Cl)cc2)[n+]1-c1ccccc1C | 10µM* | -5 | 0 | -15% | -1% | -19%
O=c1oc2cc(O)ccc2cc1-c1nc2c(s1)CCc1ccccc1-2 | 23% | -23 | 199* | i | -15% | i
Cc1ccc(CN(C)C(=O)CN2C(=O)NC3(CCCc4ccccc43)C2=O)c(C)c1 (stereo not given) | 3.2µM* | 15 | 0 | -29% | 3% | 1%
CCS(=O)(=O)N1CC(=O)N(c2cccc(C)c2C)C(C)(C(=O)NC2CCCCCC2)C1 (stereo not given) | 4% | -14 | 0 | i | x | -10%
COc1ccccc1CNC(=O)C12CC3CC(CC(C3)C1)C2 | 11µM* | 7 | -1 | i | 4% | -16%
Cc1cccc(OCCCCn2c(C3CC(=O)N(c4ccccc4Cl)C3)nc3ccccc32)c1 (stereo not given) | 4% | 33* | 1 | i | x | 16%
CC(C)Cc1ccc(C(C)C(=O)Nc2ccc(O)cc2)cc1 (stereo not given) | u | -11 | 14 | i | 10% | -2%
O=C1NN(c2ccccc2)C(=O)/C1=C\c1ccccc1 | u | 1 | 1 | -22% | 10% | -23%
CCN(c1ccccc1)S(=O)(=O)c1cc(C(=O)NCC(c2ccc(OC)cc2)N(C)C)ccc1C (stereo not given) | 11µM* | x | x | -27% | 1% | -7%
CCCCn1c(N)c(N(CCOC)C(=O)c2cc3c(s2)CCCCC3)c(=O)[nH]c1=O | 11% | -1 | 0 | i | 8% | 22%
Cc1ccc(NC(=O)C(Cc2ccccc2)n2cccc2)cc1 (stereo not given) | u | 5 | 1 | -20% | 6% | -5%
CCOC(=O)C(NC(=O)c1cccc(Cl)c1)(Nc1sc2c(c1C(N)=O)CCC2)C(F)(F)F (stereo not given) | 30% | -5 | 0 | -1% | 1% | -6%
COc1ccc(OC)c(-c2csc(NC(=O)Cn3[nH]c(=O)c4ccccc4c3=O)n2)c1 | 5%[0.307 µM] | 0 | 1 | -7% | 11% | 14%[0.307 µM]
SMILES | GLP-1R inv ag | TRHR PAM | TRHR agonist | PTHR1 ag | GLP-1R agonist | HEK293 tox
CCCCNC(=S)Nc1ccc2nc(N3CCN(CC)CC3)cc(C)c2c1 | u | 0 | 0 | i | 29% | u
COc1ccc(CCC(=O)NNC(=O)c2cc(Cl)ccc2OC)cc1OC | 11% | 7 | -1 | i | 16% | -2%
Cc1ccc(N(C)S(=O)(=O)c2cccc(C(=O)NCC(c3ccco3)N3CCCC3)c2)cc1 (stereo not given) | 10µM* | -10 | 0 | -16% | -4% | 3%
CSc1cccc(NC(=S)N(CCC(C)C)C2CCN(C(C)=O)CC2)c1 | u | -5 | 0 | i | 9% | -1%
O=C(COc1ccc(-c2ccccc2)cc1)N/N=C/c1cccnc1 | -25% | -4 | 0 | -15% | 18% | 0%
CSc1ccc(-c2nc3cccc(C)n3c2Nc2ccc3c(c2)OCO3)cc1 | 10µM* | -1 | -1 | -23% | x | 3%
C[C@]12c3[nH]c4ccc(Cl)cc4c3CCN1C(=O)[C@@H](CC(=O)NCC13CC4CC(CC(C4)C1)C3)C[C@@H]2C(=O)N1CCOCC1 | 10µM* | x | x | -2% | 2% | -9%
O=c1nc(N2CCOCC2)ccn1-c1nc(-c2ccccc2)oc1-c1ccccc1 | 45% | 3 | 0 | -5%[57.5 µM] | 0% | -2%
O=C(c1ccc(NS(=O)(=O)c2ccccc2)cc1)N1CCCC1 | 8% | 1 | 0 | -14%[57.5 µM] | -1% | -3%
C=CCNC(=O)c1ccc(C2SCC(=O)N2Cc2ccccc2)cc1 (stereo not given) | -4% | -2 | 0 | -11% | -3% | -8%
CCN(CC)S(=O)(=O)c1ccc(N/N=C/c2ccc(O)cc2)nc1 | 8% | -4 | 1 | -23% | 7% | -8%
CCOc1ccccc1/C=N\Nc1cnn(Cc2ccccc2)c(=O)c1Cl | 7.9µM* | -3 | 0 | -8% | 13% | -22%
CC(C)C(=O)NC(=S)Nc1nnn(C)n1 | 28% | 2 | 0 | -9% | 10% | 22%
O=C(CCNC(=O)c1ccc([N+](=O)[O-])cc1)Nc1ccccc1N1CCCCC1 | u | -1 | 0 | -9% | 14% | -3%
CSCCC(NC(=O)c1ccco1)C(=O)OC(C)C(=O)NC(=O)NC1CCCCC1 (stereo not given) | 9% | -2 | 52* | -14% | 16% | -12%
O=C(C1Cc2ccccc2CN1S(=O)(=O)c1ccccc1[N+](=O)[O-])N1CCOCC1 (stereo not given) | 12% | x | x | -24% | 1% | 9%
COc1ccc2cc(C(=O)N(C)Cc3ccccc3)[nH]c2c1 | 17% | -3 | 0 | i | 3% | 0%
